Experimental data from publication PMC4336329 (PLoS ONE, 2015).
Among all 310,000 compounds or so, about 14,000 (4.5%) showed an effect of 50% or more. Effects have a minus sign here. This excerpt belongs to a sample that is enriched for strong results.

target: human ether-à-go-go-related gene (hERG) potassium channel (human, UniProt Q12809); assay: primary screen, population patch clamp on CHO cells stably expressing hERG; higher = less effect of the substance
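Also: peak tail current of the secondary pulse compared with the same well before compound.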

human ether-à-go-go-related gene (hERG) potassium channel, sequence (Q12809 whole entry, looked up): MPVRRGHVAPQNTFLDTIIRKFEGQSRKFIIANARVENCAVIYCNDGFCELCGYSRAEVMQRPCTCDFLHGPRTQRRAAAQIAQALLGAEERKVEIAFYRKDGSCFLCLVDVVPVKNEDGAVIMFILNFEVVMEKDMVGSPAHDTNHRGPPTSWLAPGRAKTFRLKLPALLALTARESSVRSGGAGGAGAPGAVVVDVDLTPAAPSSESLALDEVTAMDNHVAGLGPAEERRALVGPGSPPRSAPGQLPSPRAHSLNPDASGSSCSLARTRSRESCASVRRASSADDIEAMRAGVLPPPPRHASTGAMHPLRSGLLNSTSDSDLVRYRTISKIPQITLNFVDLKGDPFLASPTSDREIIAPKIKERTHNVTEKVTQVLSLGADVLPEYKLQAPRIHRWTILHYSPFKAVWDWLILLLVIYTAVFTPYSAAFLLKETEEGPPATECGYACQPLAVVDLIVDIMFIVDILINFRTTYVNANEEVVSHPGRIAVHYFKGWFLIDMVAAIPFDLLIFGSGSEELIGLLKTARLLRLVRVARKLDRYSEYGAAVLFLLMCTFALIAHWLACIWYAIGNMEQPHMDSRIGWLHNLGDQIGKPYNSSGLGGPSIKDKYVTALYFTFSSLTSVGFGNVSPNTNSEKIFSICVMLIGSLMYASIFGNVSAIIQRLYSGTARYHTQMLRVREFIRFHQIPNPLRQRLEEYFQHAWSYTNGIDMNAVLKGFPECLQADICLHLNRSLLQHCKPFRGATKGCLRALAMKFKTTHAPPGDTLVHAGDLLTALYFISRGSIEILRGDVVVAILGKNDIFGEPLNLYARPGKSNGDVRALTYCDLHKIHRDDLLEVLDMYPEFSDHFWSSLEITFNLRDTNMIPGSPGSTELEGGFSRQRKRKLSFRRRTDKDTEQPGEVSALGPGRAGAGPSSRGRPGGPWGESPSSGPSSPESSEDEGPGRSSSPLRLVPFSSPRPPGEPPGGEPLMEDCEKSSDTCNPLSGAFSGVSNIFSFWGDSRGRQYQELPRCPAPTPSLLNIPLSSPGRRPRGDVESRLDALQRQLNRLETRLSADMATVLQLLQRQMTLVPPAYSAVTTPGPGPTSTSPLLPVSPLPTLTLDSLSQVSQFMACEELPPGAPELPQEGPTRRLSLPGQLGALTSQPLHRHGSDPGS

Row | Compound | hERG current change (%, negative = inhibition) at 10uM [%]
1 | CCOC(=O)C(CC)/C(C)=N\NC(=O)c1cccc(C)c1 (stereo not drawn) | 35.5
2 | COc1ccc(CNC(=O)c2nn(C)c3c2CS(=O)(=O)c2ccccc2-3)cc1 | -24.5
3 | CCn1c(=S)sc2c(=O)n(CC(=O)NCCCc3ccccc3)c(C)nc21 | 18.8
4 | Cc1cc(C)c(S(=O)(=O)N2CCN(C(=O)C3CCCO3)CC2)c(C)c1 (stereo not drawn) | -17.1
5 | O=C(NCc1ccccc1)c1onc(CSc2ccc(F)cc2)c1C(=O)NCc1ccccc1 | 1.49
6 | CC(O)C(=O)O.Cc1ccc(CN(CC(O)COc2cccc3[nH]cc(C)c23)C(C)(C)C)cc1 (stereo not drawn) | -60.8
7 | COc1ccc(Cl)cc1NC(=O)CN(C)C(=O)c1ccc(N2CCCCCC2)c([N+](=O)[O-])c1 | 5.32
8 | Cc1c(-c2ccccc2)oc2c(C(=O)N3CCN(c4ccccc4F)CC3)cccc2c1=O | -8.63
9 | CC(=O)Nc1nnc(SCC(=O)N2C(C)CCCC2C)s1 (stereo not drawn) | 12.9
10 | Cc1nn(CCOc2ccccc2)c(=O)n1-c1ccc(Cl)cc1 | -3.66
11 | CCOc1ccccc1OCCNC1CCCC1 | 8.26
12 | O=C(COC(=O)CCNS(=O)(=O)c1ccccc1)Nc1ccc(OC(F)F)cc1 | -60.3
13 | CC(=O)n1cc(/C=C2/N=C(c3ccccc3)OC2=O)c2ccccc21 | 7.37
14 | Cc1ccc2[nH]c(=O)c(CN(CCCN(C)C)C(=O)Nc3ccc(F)cc3)cc2c1 | -70.7
15 | COc1ccccc1N1CCN(C(=O)c2cc(-c3ccccc3)on2)CC1 | 8.22
16 | Cc1ccc(OCCCCn2ccnc2C)c(C)c1.O=C(O)C(=O)O | -64.1
17 | COc1ccc(NC(=O)CN(C)C(=O)c2ccc3c(c2)NC(=O)CS3)cc1 | -10.2
18 | Cc1cccc(-c2nc3ccccc3c3nncn23)c1 | -12.1
19 | O=C(NCCc1ccc(Cl)cc1)C1CC(=O)N(CCc2ccccc2)C1 (stereo not drawn) | -62

Row | Compound | hERG current change (%, negative = inhibition) at 10uM [%]
20 | CCOc1ccccc1C(=O)NC1CC2CCCC(C1)N2Cc1ccccc1 (stereo not drawn) | -54.5
21 | CC(=O)NCCc1nc2cc(NC(=O)COc3ccc(C)cc3)ccc2n1C | 14.2
22 | C/C(=N\NC(=O)c1cccnc1)c1ccc(OC2OCCOC2Oc2ccc(/C(C)=N/NC(=O)c3cccnc3)cc2)cc1 (stereo not drawn) | 8.81
23 | CCn1ccc(C(=O)NC2=NCCS2)n1 | -3.73
24 | O=C(OCC(=O)N1CCC(c2ccccc2)=N1)c1ccc([N+](=O)[O-])s1 | -34.7
25 | O=C(c1ccc(C(F)(F)F)cc1)C1CCCN(Cc2ccncc2)C1 (stereo not drawn) | -23.7
26 | COc1ccccc1CNC(=O)CCC(=O)n1ncc2cc(C)ccc21 | 0.647
27 | CN(Cc1ccc(Br)cc1)C(=O)CCN1C(=O)c2cccc([N+](=O)[O-])c2C1=O | 21.8
28 | Cc1c(NS(=O)(=O)c2cc(C(=O)NCc3ccco3)cc(Cl)c2Cl)c(=O)n(-c2ccccc2)n1C | -39.5
29 | COc1cc([N+](=O)[O-])ccc1NC(=O)CN(C)C | -15.9
30 | COc1ccc(/C=N\NC(=O)c2ccccc2Br)cc1COc1c(F)c(F)cc(F)c1F | -0.654
31 | COC(=O)c1ccc(-c2nc(CN3CCCN(C(=O)c4ccco4)CC3)c(C)o2)cc1 | -41.4
32 | Cn1nc(-c2ccc(Cl)cc2)c2cc(C(=O)N3CCN(C(=O)c4ccco4)CC3)sc21 | -20.7
33 | Cc1c(C(=O)NCC(c2ccco2)N(C)C)oc2c(Cl)cccc12 (stereo not drawn) | -36.9
34 | [O-][n+]1c2cc(C(F)(F)F)ccc2c2n1CCN=C2c1ccc(Cl)cc1 | -55.6
35 | COc1ccc(CCNC(=O)COc2ncnc3cc([N+](=O)[O-])ccc23)cc1 | -16.5
36 | O=C(c1cccc(S(=O)(=O)N2CCOCC2)c1)N1CCN(S(=O)(=O)c2cccs2)CC1 | 5.04
37 | COc1ccc(-c2nn(-c3ccccc3)cc2CNC(C)Cn2cncn2)c(F)c1 (stereo not drawn) | -13
38 | Cc1ccc2nc(SCC(=O)NC3CCCC3)nc(=O)n2c1 | -25.1

Row | Compound | hERG current change (%, negative = inhibition) at 10uM [%]
39 | CN(C(=O)COC(=O)c1ccccc1NC(=O)c1ccco1)C1CCS(=O)(=O)C1 (stereo not drawn) | -62.3
40 | Cl.Clc1ccc(CNC2CCCC2)cc1 | -13.1
41 | Cc1ccc(S(=O)(=O)N2CCN(CC(=O)N/N=C/c3ccc(C)o3)CC2)cc1 | -38.9
42 | Cc1nc2nc[nH]n2c(=O)c1CCC(C)C | 4.34
43 | O=C1N/C(=N\c2ccccn2)SC1Cc1ccc(Cl)cc1 (stereo not drawn) | 4.11
44 | Cc1nn(C(C)C(=O)NCCN2CCCCCC2)c(=O)c2nn(-c3ccccc3)c(C)c12 (stereo not drawn) | 21.6
45 | O=C(c1ccc2c(c1)OCO2)N1CCN(c2ccc(C(F)(F)F)cn2)CC1 | -55.6
46 | Cn1c(=O)c2ccccc2n(Cc2ccccc2Cl)c1=O | 0.661
47 | COc1cc(CNn2cn[nH]c2=S)cc(Br)c1OCc1ccccc1F | 6.75
48 | CS(=O)(=O)c1ccc(C(=O)NCCN2C(=O)S/C(=C\c3cccnc3)C2=O)cc1[N+](=O)[O-] | 1.32
49 | O=C1C2CCCN2C(c2ccc(Cl)c(Cl)c2)N1c1ccccn1 (stereo not drawn) | -10
50 | Cc1ccccc1NS(=O)(=O)c1ccc(OCCNS(C)(=O)=O)cc1 | -4.01
51 | CC1CCC2(CC1)NC(=O)N(CC(=O)NCc1ccc(F)cc1)C2=O (stereo not drawn) | -21.2
52 | O=C(C1CCN(c2ccc(N3CCOCC3)nn2)CC1)N1CCN(c2ccc(F)cc2)CC1 | -47.4
53 | COc1ccc(C(CC(=O)N2CCCC2)C(C)C)cc1 (stereo not drawn) | -2.25
54 | O=c1c2ccccc2oc2ccc(-c3ccc4[nH]ccc4c3)cc12 | -2.53
55 | COc1ccc2[nH]cc(CCNC(=O)Cc3ccc(Cl)cc3)c2c1 | 2.05
56 | O=C1CC(c2ccccc2)CC(O)=C1C=NCCN1CCN(C(=S)Nc2cccc(Cl)c2)CC1 (stereo not drawn) | -39.4
57 | Cc1nnc2sc(-c3ccc(-c4ccc(Cl)c(C(F)(F)F)c4)o3)nn12 | 3.66
